Results on 40 compounds are retold here after PubChem BioAssay (EPA / NIEHS).

Molecules are shown by their SMILES. Calls of active or inactive are those of the source. The calls were made as follows: active = hit-call score of the fitted dose curve at least 0.9, where 1 is the maximum; inactive = score below 0.9.

This assay is described as follows: ATG_GRE_CIS: Attagene CIS-FACTORIAL HepG2 Assay for human Glucocorticoid Response Elements (GRE) (AID 2282947). The settings on record: HepG2 GRE cis-reporter, Attagene multiplex mRNA; actives raise or lower the signal. As for the experimental part: ATG_CIS is a cell-based, multiplexed-readout assay that uses HepG2, a human liver cell line, with measurements taken at 24 hours after chemical dosing in a 24-well plate.ATG_GRE_CIS is one of 52 assay component(s) measured or calculated from the ATG_CIS assay. It is designed to make measurements of mRNA induction, a form of inducible reporter, as detected with fluorescence intensity signals by Reverse transcription polymerase chain reaction (RT-PCR) and Capillary electrophoresis technology.Data from the assay component ATG_GRE_CIS was analyzed into 1 assay endpoint. This assay endpoint, ATG_GRE_CIS, was analyzed with bidirectional fitting relative to DMSO as the negative control and baseline of activity. Using a type of inducible reporter, measures of mRNA for gain or loss-of-signal activity can be used to understand the reporter gene at the transcription factor-level as they relate to the gene NR3C1. Furthermore, this assay endpoint can be referred to as a primary readout, because this assay has produced multiple assay endpoints where this one serves a reporter gene function. To generalize the intended target to other relatable targets, this assay endpoint is annotated to the nuclear receptor intended target family, where the subfamily is steroidal.
Human liver HepG2 cells are transiently transfected with multiple reporter transcription units (MRTUs) in 6-well plates using FuGene 6 reagent (Roche; 3 ml FuGene/1 mg DNA). The MRTU constructs are regulated by a cis-regulating element (promoter). […] A major difference between the CIS and TRANS system is that in CIS activities of endogenous TFs are measured, whereas the TRANS assay evaluates changes in activities of exogenous, chimeric NR-Gal4 proteins. […] At the end of 24 hour incubation, total RNA was isolated using TriZol reagent (Invitrogen). The isolated RNA is then reverse-transcribed using oligo(dT) primer and Mo-MLV reverse transcriptase (Invitrogen) with DNAse I (Ambion) treatment for 30 min. The one-tenth of the produced cDNA was amplified by PCR using Taq DNA polymerase (Invitrogen) and two reporter sequence-specific primers. The PCR products were fluorescently labeled by primer extension with 6-arboxyfluorescein (6-FAM) 5'-labeled reporter sequence-specific primer (2 min at 95 C, 20 s at 68 C and 10 min at 72 C) and these products were digested with 5U of HpaI (New England Biolabs) for 2h at 37 C. The fragments were purified using Qiaquick PCR columns (Qiagen), analyzed on an ABI 3130xL genetic analyzer (Applied Biosystems) with peak positions identified by using a set of X-rhodamine (ROX)-labeled MapMarker1000 molecular weight standards (BioVentures). The raw capillary electrophoresis data was processed using Attagraph software (Attagene).
As to `CN(C)C(=O)NC1(c2ccccc2)CCN(CCC[C@]2(c3ccc(Cl)c(Cl)c3)CCCN(C(=O)c3ccccc3)C2)CC1`, the result was inactive.
`CCCCCCC(C=O)=Cc1ccccc1`: the compound was called inactive.
The same measure for `COC(=O)CCC(=O)OC`: “inactive”; for `CC(N)=O`: “inactive”; for `CCCCC(CC)COC(=O)CCCCCCCC(=O)OCC(CC)CCCC` (stereo not given): “inactive”.
In the case of `O=C1O[C@H]([C@H](O)CO)C(O)=C1O`, the compound was called inactive.
The same measure for `CCc1cc(C2=C(C(=O)O)N(c3ccccc3C(F)(F)F)S(=O)(=O)c3ccccc32)cc2c1OCO2`: “inactive”.
The value for `O=Cc1ccccc1C=O` was “inactive”.
Consider `C=CCCCCCCCCCCCC`, for which the outcome was inactive.
`N[C@@H](Cc1c[nH]c2ccccc12)C(=O)O`: the outcome was inactive.
The value for `CC(=O)[C@@]1(O)CC[C@H]2[C@@H]3CCC4=CC(=O)CC[C@]4(C)[C@H]3CC[C@@]21C` was “inactive”; that for `CS(=O)(=O)c1ccc([C@@H](C[C@H]2CCC(=O)C2)C(=O)Nc2cnccn2)cc1Cl` was “inactive”.
Consider `CCCCC(CC)CO` (stereo not given), for which the call was inactive.
As to `COC(=O)CCCC(=O)OC`, the compound was called inactive.
Consider `Oc1ccc(O)cc1`, for which the result was inactive.
The same measure for `CO[C@@H]1COCC[C@@H]1N[C@@H]1CC[C@@](C(=O)N2CCc3ncc(C(F)(F)F)cc3C2)(C(C)C)C1`: “inactive”; for `CCCCCCCCCCCCCCCCO`: “inactive”.
The same measure for `CC(C)NCC(O)c1ccc(O)c(O)c1` (stereo not given): “inactive”.
The same measure for `CCCCCCCCCC[N+](C)(C)[O-]`: “inactive”; for `CN(C)CCCN(C)CCCN(C)C`: “inactive”; for `Cn1cnc2c1c(=O)[nH]c(=O)n2C`: “inactive”.
Consider `CCCC(=O)O`, for which the compound was called inactive.
The same measure for `CC(C)(O)c1ccc(CNC(=O)c2cccnc2Oc2ccc(F)cc2)cc1`: “inactive”; for `CSc1ccc(Oc2ccc(S(N)(=O)=O)cc2CN(C)C)cc1C`: “inactive”.
The same measure for `Oc1ccccc1O`: “inactive”; for `Cc1ccc(-c2cc(C(F)(F)F)nn2-c2ccc(S(N)(=O)=O)cc2)cc1`: “inactive”.
The same measure for `O=C(N[C@@H](c1ccccc1)[C@@H]1CCCCN1)c1cccc(C(F)(F)F)c1Cl`: “inactive”; for `CCCCCCCCCCCCCCOS(=O)(=O)O`: “inactive”; for `O=C(O)CN(CC(=O)O)CC(=O)O`: “inactive”.
As to `CCCCCCC(CCCCCCCCCCC(=O)OCC(COC(C)=O)OC(C)=O)OC(C)=O` (stereo not given), the result was inactive.
With `O=C(NS(=O)(=O)/C=C/c1cccs1)c1ccc(F)cc1Br`, the compound was classed as inactive.
The same measure for `CCCCc1nc2cccnc2n1Cc1ccc(-c2ccccc2-c2nnn[nH]2)cc1`: “inactive”.
The value for `Nc1nc(=S)c2[nH]cnc2[nH]1` was “inactive”; that for `CC1(C)C(=O)NC(=O)N1CO` was “inactive”; that for `CN(C)C(=O)NC1(c2ccccc2)CCN(CC[C@@]2(c3ccc(F)c(F)c3)CN(C(=O)c3ccccc3)CCO2)CC1` was “inactive”.
`CCN(CC)CCOc1ccc(C(=C(Cl)c2ccccc2)c2ccccc2)cc1`: the compound was classed as inactive.
The same measure for `C#CC(O)C(CC)CCCC` (stereo not given): “inactive”.
The value for `CCc1nc(N)nc(N)c1-c1ccc(Cl)cc1` was “inactive”.
As for `CC(C)OC(=O)C(C)(C)Oc1ccc(C(=O)c2ccc(Cl)cc2)cc1`, the compound was classed as inactive.
Turning to `C=CCc1ccc(OC)c(OC)c1`, the compound was classed as inactive.
